In PubChem BioAssay AID588774 (The Scripps Research Institute Molecular Screening Center, 2011) one finds anti-target count and inhibition data, which are given here for four compounds.

The source made the active and inactive calls.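 How the source made its calls: active means target enzyme inhibited at least 50% at a set dose, and selective over every off-target enzyme by a set factor; inactive means weaker inhibition or too little selectivity.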

A short description of test [1]: competitive ABPP of pPAFAH versus proteome hydrolases – biochemical, gel-based, FP-Rh fluorescence, complex proteome, SAR compounds, selectivity assay for pPAFAH inhibitor project, SAR follow-up (AID 588774).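 On inhibition: 0% = DMSO-only band intensity and 100% = blank gel background.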 As to conditions: MW 30 kDa, anti-targets inhibited, at 10 µM.
The next test deals with MW 30 kDa. Described as above. The settings on record: at 10 µM, stronger effect = higher value.

Regarding `O=C(N1CCOCC1)n1oc2cc(Cl)ccc2c1=O`, in test [1], the anti-target count came to 6. The inhibition – broadly, how much of the control response was suppressed – in the test on MW 30 kDa is 78% (inactive).
`Cc1cc(N2CCN(C(=O)n3ncc(-c4ccccc4)n3)CC2)c2ccccc2n1` had an anti-target count in test [1] of 9. The inhibition in the test with MW 30 kDa is 88% (inactive).
The corresponding values for `Cc1cc(N2CCN(C(=O)n3ncc(-c4ccc(OC(F)(F)F)cc4)n3)CC2)c2ccccc2n1` are 9 and 100% (inactive).
Take `Cc1cc(N2CCN(C(=O)n3ncc(-c4ccc(Cl)c(Cl)c4)n3)CC2)c2ccccc2n1`: the anti-target count in test [1] turned out to be 8. For the same compound, the inhibition in the test with MW 30 kDa is 93% (inactive).
